FXIa inh mix = factor XIa (human) inhibition, mixture screen; P03951; purified FXIa, fluorogenic substrate, pooled mixtures; inhibition, % at 5 µM; hit rate 0.19% among 62,000;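 note: each value is inhibition by a whole ten-compound pool holding the compound; 0% = enzyme with no mixture and 100% = wells lacking enzyme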
hDAT+cocaine = human DAT dopamine uptake with cocaine, either direction; Q01959; B-score at 10 µM; LLC-PK1 hDAT cells, [14C]-dopamine uptake with cocaine IC80; actives deviate in either direction; hit rate 1.3% among 110,000;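 active = Z score or B-score, a plate-position-corrected score, falls beyond the plate's 99.7% confidence bounds, in either direction; inactive = both scores lie inside the 99.7% bounds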;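 note: scored against the spread of the other compound wells on the same plate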
D1 allo mod = allosterically modulates the human D1 dopamine receptor | hit rate 5.9% among 58,000 | AID 641 | HEK293 D1, CRE-luciferase, dopamine EC30 potentiation; actives deviate in either direction | B-score at 10 µM;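 active = luminescence count or its row- and column-corrected plate score outside the 99.7% band of the plate's sample wells, on either side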
Target sequence (P21728 whole entry, looked up): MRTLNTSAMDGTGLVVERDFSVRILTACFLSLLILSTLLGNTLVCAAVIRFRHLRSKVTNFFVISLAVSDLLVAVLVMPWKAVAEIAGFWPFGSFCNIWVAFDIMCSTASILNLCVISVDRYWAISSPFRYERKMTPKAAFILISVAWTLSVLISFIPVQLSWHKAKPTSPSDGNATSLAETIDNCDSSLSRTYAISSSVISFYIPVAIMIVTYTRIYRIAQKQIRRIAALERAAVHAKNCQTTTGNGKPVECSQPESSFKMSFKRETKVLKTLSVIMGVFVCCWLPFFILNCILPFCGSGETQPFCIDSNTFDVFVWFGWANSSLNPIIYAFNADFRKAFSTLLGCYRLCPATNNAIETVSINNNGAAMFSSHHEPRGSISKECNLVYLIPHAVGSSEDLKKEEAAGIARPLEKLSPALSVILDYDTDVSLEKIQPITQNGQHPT
M1 agonist = M1 muscarinic receptor agonism; AID 626; B-score at 10 µM; CHO-M1 cells, Fluo-4 calcium fluorescence, agonist mode; hits give high values; hit rate 3% among 64,000;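 active = fluorescence rise, raw or as B-score row- and column-corrected plate score, outside the 99.7% band of its plate's samples, either direction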
M1 antag = blocks the rat M1 muscarinic receptor response to acetylcholine. AID 628. CHO-M1 cells, Fluo-4 calcium, ACh EC80 antagonist mode; hits give low values. B-score at 10 µM. P08482. hit rate 3.4% among 64,000;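 active = calcium fluorescence response, raw or row-and-column corrected B-score, differing from the plate sample mean either way at a set confidence level, mostly lower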
FXIIa inh mix = blocks human factor XIIa in pooled compound mixtures; P00748; inhibition, % at 5 µM; hit rate 0.2% among 62,000; purified FXIIa, fluorogenic substrate;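 note: 0% = enzyme without compound and 100% = no enzyme blank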
D1 PAM confirm = confirmation of human D1 dopamine receptor allosteric modulators; shares compounds with D1 allo mod; HEK293 D1 CRE-luciferase, dopamine EC30 potentiation; hits give high values; luminescence at 10 µM; hit rate 88% among 2,200; AID 642;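 active = luminescence in either of two replicates above the same-plate mean plus 3 SD of the low-dose dopamine control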
D1 no dopamine = activates D1 CRE-luciferase signal without dopamine present; luminescence at 10 µM; HEK293 D1 CRE-luciferase, luminescence, no dopamine; hits give high values; shares compounds with D1 allo mod; AID 646; hit rate 0.8% among 1,900; in the data active = luminescence above about 3900
Isoprot counter = alters isoproterenol CRE-luciferase response in HEK293 cells; shares compounds with D1 allo mod; HEK293 D1 CRE-luciferase, isoproterenol EC30 counter-screen; calls only at 10 µM; hit rate 63% among 2,200; AID 647;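 active = luminescence in either replicate above plate mean of wells with a partly effective reference agonist dose plus 3 SD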;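 note: isoproterenol raises cAMP through native beta-adrenoceptor Gs so signal bypasses D1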
* marks the source's active call; other numbers are inactive results. Compounds with a hit are over-represented: about 7.4% of the library has one in this group of screens. Cut-off read from the data, not from the text of the source, unless noted: active = inhibition above about 20% (passing the limit was not always enough); inactive = the rest.

How did CCCc1nc2sc3c(c2c(=O)n1N)CCC3 do in these assays?
FXIa inh mix: 0.6; D1 allo mod: 0.678; M1 agonist: 0.0456; M1 antag: 0.295; FXIIa inh mix: -16.0

How did CN1C(=O)/C(=N/OC(=O)c2ccccc2)c2ccccc21 do in these assays?
hDAT+cocaine: 0.184

What do the screens show for `CC(C)(C)Sc1nc(O)cc(=O)[nH]1`?
FXIa inh mix: -0.6; hDAT+cocaine: -0.321; D1 allo mod: 2.1*; M1 agonist: -0.466; M1 antag: -0.226; FXIIa inh mix: 4.7; D1 PAM confirm: 5460; D1 no dopamine: 1436; Isoprot counter: inactive

Results for CCOC(=O)c1c(NC(=O)CN2CCCCC2)sc2c1CCN(C(=O)OCC)C2 ?
FXIa inh mix: 3.7; hDAT+cocaine: 0.467; D1 allo mod: 3.75*; M1 agonist: 1.03; M1 antag: -1.03; FXIIa inh mix: 2.9; D1 PAM confirm: 7072*; Isoprot counter: active

How did Cc1ccccc1-n1c(=O)c(C#N)cc2c(=O)n3ccccc3nc21 do in these assays?
hDAT+cocaine: -0.313

Results for Cc1ccc(C(=O)OC2CCS(=O)(=O)c3sccc32)cc1 (configuration not stated) ?
hDAT+cocaine: 0.0397

Results for COC(=O)C1=C(C)NC(=O)NC1C1CC=CCC1 (configuration not stated) ?
FXIa inh mix: 3.0; hDAT+cocaine: -0.23; D1 allo mod: 3.34*; FXIIa inh mix: 2.7; D1 PAM confirm: 4764; D1 no dopamine: 1316; Isoprot counter: inactive

How did CC1CCN(CCCNC(=O)c2cc3c(=O)n(C)c4ccccc4c3n2C)CC1 do in these assays?
FXIa inh mix: 5.1; hDAT+cocaine: 2.05; D1 allo mod: 0.857; M1 agonist: 0.0484; M1 antag: 1.82; FXIIa inh mix: 5.5

How did COc1ccc(N(CC(=O)Nc2cc(OC)ccc2OC)S(=O)(=O)c2c(C)nn(C)c2C)cc1 do in these assays?
FXIa inh mix: 2.8; D1 allo mod: 8.74*; M1 agonist: -0.8; M1 antag: -0.892; FXIIa inh mix: 0.7; D1 PAM confirm: 14244*; D1 no dopamine: 1416; Isoprot counter: active

How did O=C(O)CCCC(=O)Nc1ccccc1Br do in these assays?
FXIa inh mix: 7.7; hDAT+cocaine: -0.0486; D1 allo mod: 7.16*; M1 agonist: 0.247; M1 antag: 1.31; FXIIa inh mix: 7.1; D1 PAM confirm: 4184; Isoprot counter: inactive

How did CC(C)CCNC(=O)CCCOc1cc(=O)n(C)c2ccccc12 do in these assays?
FXIa inh mix: 2.5; D1 allo mod: -0.828; M1 agonist: -0.379; M1 antag: 0.481; FXIIa inh mix: 1.9

Results for CCOc1ccc(NC(=O)Cn2nnc(C(=O)NCc3ccccc3OC)c2N)cc1 ?
FXIa inh mix: -5.1; hDAT+cocaine: 0.714; D1 allo mod: 4.29*; M1 agonist: 0.439; M1 antag: -0.223; FXIIa inh mix: -1.8; D1 PAM confirm: 4744; D1 no dopamine: 1560; Isoprot counter: inactive

What do the screens show for `Cc1cc(NS(=O)(=O)c2ccc(NC(=O)COc3ccccc3C(C)C)cc2)no1`?
FXIa inh mix: 23.1; hDAT+cocaine: -0.507; D1 allo mod: 4.12*; M1 agonist: 1.4; M1 antag: -0.048; FXIIa inh mix: -1.9; D1 PAM confirm: 6636*; D1 no dopamine: 1576; Isoprot counter: inactive

Results for CCCn1c2ccccc2c2nnc(SCC(=O)Nc3ncccn3)nc21 ?
FXIa inh mix: 6.2; hDAT+cocaine: 0.895; D1 allo mod: 19.7*; M1 agonist: -0.0532; M1 antag: -0.732; FXIIa inh mix: 13.8; D1 PAM confirm: 22748*; D1 no dopamine: 1692; Isoprot counter: active

Results for CS(=O)(=O)c1sc2nc(-c3cccs3)cc(-c3ccccc3)c2c1N ?
FXIa inh mix: -14.0; hDAT+cocaine: 0.145; D1 allo mod: 5.14*; M1 agonist: -1.26; M1 antag: 0.959; FXIIa inh mix: 14.0; D1 PAM confirm: 15760*; D1 no dopamine: 1468; Isoprot counter: inactive

Assay outcomes from PubChem BioAssay.
